Reference: PubChem BioAssay (NCATS)
Where “and” joins values, the source holds several entries; their conditions need not be identical. Equal entries are not always repeated. Unmarked numbers belong to inactive results. Records with an inconclusive call do not appear. A call without a number means that no potency is given here. Calls of active or inactive are those of the source. Unless noted, calls come from the whole dose curve; as a rule, active = well fitted curve in the direction sought with a large enough effect; inconclusive = small, poorly fitted or top-dose-only effect, or another doubt; inactive = no such curve, though single readings can be large; an effect the other way counts as inactive or inconclusive.

What was measured:
[1] = S16 Schwann cell viability assay (CellTiter-Glo assay) (AID 624031);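 note: cellular ATP luminescence as a viability measure; nearly all actives have a fitted effect of over 70% in size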
Procedure, shortened: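 Luminescent ATP read-out (CellTiter-Glo) after 24 h compound exposure of native S16 rat Schwann cells at 37 °C. Signals were normalized between cell-free wells and DMSO-treated cells, set as 0% activity.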

[2] = S16 Schwann cell PMP22 intronic element beta-lactamase assay (AID 624044; calls by dose curve; note: nearly all actives have a fitted effect of over 15% in size)
Procedure, shortened: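 Beta-lactamase reporter under a PMP22 intronic regulatory element in stable S16 rat Schwann cells; 24 h compound exposure. 460 nm blue signal normalized between DMSO (0%) and potassium clavulanate, with 535 nm FRET tracking viability; curves classed by r2 and response.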

[3] = test system: AA1029; experiment: qHTS profiling for inhibitors of Plasmodium falciparum proliferation (AID 504749); note: nearly all actives have a fitted effect of over 60% in size; note: potency is the fitted concentration of half-maximal effect; conditions: P. falciparum in erythrocytes, SYBR Green DNA, 72 h; series mostly up to 28.7 µM
Procedure, shortened: (§1)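 Fluorescence of SYBR Green-bound parasite DNA, read at 485/535 nm, served as the growth measure. Infected erythrocytes were cultured with compound 72 h; artemisinin (0.29 uM) and DMSO wells defined the normalization range.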

[4] = test system: CP211; experiment: as above; conditions: P. falciparum in erythrocytes, SYBR Green DNA, 72 h; series mostly up to 28.7 µM
Procedure, shortened: as §1

[5] = test system: CP260; experiment: as above; conditions: P. falciparum in erythrocytes, SYBR Green DNA, 72 h; series mostly up to 28.7 µM
Procedure, shortened: as §1

[6] = test system: CP266; experiment: as above; conditions: P. falciparum in erythrocytes, SYBR Green DNA, 72 h; series mostly up to 28.7 µM
Procedure, shortened: as §1

[7] = test system: CP286; experiment: as above; conditions: P. falciparum in erythrocytes, SYBR Green DNA, 72 h; series mostly up to 28.7 µM
Procedure, shortened: as §1

[8] = test system: CP297; experiment: as above; conditions: P. falciparum in erythrocytes, SYBR Green DNA, 72 h; series mostly up to 28.7 µM
Procedure, shortened: as §1

[9] = test system: CP315; experiment: as above; conditions: P. falciparum in erythrocytes, SYBR Green DNA, 72 h; series mostly up to 28.7 µM
Procedure, shortened: as §1

[10] = test system: FAB9; experiment: as above; conditions: P. falciparum in erythrocytes, SYBR Green DNA, 72 h; series mostly up to 28.7 µM
Procedure, shortened: as §1

[11] = test system: N140; experiment: as above; conditions: P. falciparum in erythrocytes, SYBR Green DNA, 72 h; series mostly up to 28.7 µM
Procedure, shortened: as §1

[12] = test system: PC15; experiment: as above; conditions: P. falciparum in erythrocytes, SYBR Green DNA, 72 h; series mostly up to 28.7 µM
Procedure, shortened: as §1

[13] = test system: TAB165; experiment: as above; conditions: P. falciparum in erythrocytes, SYBR Green DNA, 72 h; series mostly up to 28.7 µM
Procedure, shortened: as §1

[14] = target: DNA dC->dU-editing enzyme APOBEC-3G (Homo sapiens) (UniProt Q9HC16); experiment: qHTS for inhibitors of Vif-A3G interactions: Validation (AID 588379)
Sequence of DNA dC->dU-editing enzyme APOBEC-3G (Homo sapiens) (Q9HC16 whole entry, looked up): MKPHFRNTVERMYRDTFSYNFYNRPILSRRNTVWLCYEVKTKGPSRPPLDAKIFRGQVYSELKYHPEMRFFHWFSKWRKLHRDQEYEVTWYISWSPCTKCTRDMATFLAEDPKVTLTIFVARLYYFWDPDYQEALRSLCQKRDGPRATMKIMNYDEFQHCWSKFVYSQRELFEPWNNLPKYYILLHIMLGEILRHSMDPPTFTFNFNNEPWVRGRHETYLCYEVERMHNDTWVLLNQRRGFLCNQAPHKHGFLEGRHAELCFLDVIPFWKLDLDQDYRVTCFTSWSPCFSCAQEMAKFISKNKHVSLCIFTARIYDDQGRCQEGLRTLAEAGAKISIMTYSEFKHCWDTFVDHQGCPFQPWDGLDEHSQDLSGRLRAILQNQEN
Procedure, shortened: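 Yellow fluorescence (Ex 488, Em 500-530) of Vif-coexpressing HeLa A3G-eYFP cells, scanned by Acumen cytometer, reports blocked A3G degradation. Cells plated at 700/well overnight at 37 deg C before compound addition, then a further overnight compound incubation at 37 deg C.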

[15] = target: Cytochrome P450 1A2 (Homo sapiens) (UniProt P05177); experiment: p450-cyp1a2 (AID 410; calls by dose curve; note: potency is the fitted concentration of half-maximal effect)
Sequence of Cytochrome P450 1A2 (Homo sapiens) (P05177 whole entry, looked up): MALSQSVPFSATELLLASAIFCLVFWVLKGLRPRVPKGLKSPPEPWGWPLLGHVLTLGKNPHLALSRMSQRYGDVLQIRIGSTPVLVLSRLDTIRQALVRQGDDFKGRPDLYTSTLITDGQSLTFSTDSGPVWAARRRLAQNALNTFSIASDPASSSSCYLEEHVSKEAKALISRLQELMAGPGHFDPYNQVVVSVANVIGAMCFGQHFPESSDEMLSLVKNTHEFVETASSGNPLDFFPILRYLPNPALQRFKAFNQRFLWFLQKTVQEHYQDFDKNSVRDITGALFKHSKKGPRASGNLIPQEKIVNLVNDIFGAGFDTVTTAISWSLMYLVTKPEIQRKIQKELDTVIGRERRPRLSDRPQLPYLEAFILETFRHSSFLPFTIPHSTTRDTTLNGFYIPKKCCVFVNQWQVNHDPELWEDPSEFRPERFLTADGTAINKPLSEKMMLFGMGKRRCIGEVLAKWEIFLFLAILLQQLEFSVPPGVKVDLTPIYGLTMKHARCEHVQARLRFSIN
Procedure, shortened: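 20nM CYP1A2, 100uM Luciferin-ME (=Km), 100mM KPO4; cpd 10 min RT; +NADPH regen, 60 min RT; stop/detect 20 min; luminescence. Normalized to furafylline 57 uM = full inhibition.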

[16] = target: Glucocorticoid receptor (Homo sapiens) (UniProt P04150); experiment: GR-GFP Redistribution (AID 450;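 active = compounds whose dose series gives a full or clear partial fitted curve of increased nuclear translocation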; note: potency is the fitted concentration of half-maximal effect); conditions: U2OS GR-GFP nuclear translocation, laser cytometry, 2 h
Sequence of Glucocorticoid receptor (Homo sapiens) (P04150 whole entry, looked up): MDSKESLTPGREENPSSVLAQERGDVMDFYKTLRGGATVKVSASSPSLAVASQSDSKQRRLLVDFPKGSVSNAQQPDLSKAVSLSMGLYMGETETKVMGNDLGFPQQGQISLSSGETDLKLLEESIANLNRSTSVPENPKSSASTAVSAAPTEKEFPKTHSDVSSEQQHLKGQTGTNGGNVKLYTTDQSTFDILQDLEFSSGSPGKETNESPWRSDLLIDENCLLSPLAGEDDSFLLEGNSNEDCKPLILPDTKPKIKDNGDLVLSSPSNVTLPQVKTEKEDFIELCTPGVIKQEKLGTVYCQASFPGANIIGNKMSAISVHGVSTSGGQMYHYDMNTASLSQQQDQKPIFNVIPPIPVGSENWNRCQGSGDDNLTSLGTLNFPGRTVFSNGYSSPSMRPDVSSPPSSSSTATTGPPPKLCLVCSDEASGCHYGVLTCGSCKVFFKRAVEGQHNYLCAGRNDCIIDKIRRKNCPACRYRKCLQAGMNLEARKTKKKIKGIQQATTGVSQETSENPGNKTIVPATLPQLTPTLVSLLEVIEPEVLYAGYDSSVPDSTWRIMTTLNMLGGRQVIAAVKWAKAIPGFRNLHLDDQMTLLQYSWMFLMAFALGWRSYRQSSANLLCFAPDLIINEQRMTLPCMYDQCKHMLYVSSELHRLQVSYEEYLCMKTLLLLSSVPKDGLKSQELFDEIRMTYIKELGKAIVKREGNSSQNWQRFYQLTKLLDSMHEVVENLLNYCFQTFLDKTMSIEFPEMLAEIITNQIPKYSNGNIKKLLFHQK

[17] = qHTS Assay for Identification of Small Molecule Antagonists for NFkB Signaling Pathway (AID 895; active = well fitted inhibition curve with a large enough effect in the signal ratio, with a control signal flat, not every such curve was filed as active; the % refers to the signal ratio; note: potency is the fitted concentration of half-maximal effect)
Procedure, shortened: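 NFkB-bla ME-180 cervical carcinoma cells with beta-lactamase reporter under NFkB response element; compounds added, then TNF alpha at 10 pM final (EC50), 5 h at 37 C. LiveBLAzer substrate 2 h, room temperature; emission 460/530 nm at 405 nm excitation.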

[18] = NFAT Signaling Pathway (AID 444; active = well fitted curve in either direction with a large enough effect, not every such curve was filed as active;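 note: carbachol stimulus at about its EC50 of 1 µM final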); conditions: Jurkat NFAT-bla M1, carbachol, beta-lactamase ratio, 5 h
Procedure, shortened: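 Jurkat cells carrying an NFAT-driven β-lactamase reporter and co-transfected muscarinic M1 receptor were treated with compound plus carbachol (1 uM final, an EC50 level) for 5 h at 37 °C. CCF4 loading followed for 1 h at RT; 460/530 nm ratio gave %activity.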

[19] = qHTS Assay for Identification of Small Molecule Agonists for Thrombopoietin (TPO) Signaling Pathway (AID 917)
Procedure, shortened: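 First, Ba/F3 cells with human TPO receptor were held overnight without IL-3. Next, compounds and TPO (26 pM final) were added. After 24 hrs at 37 C, luciferase detection reagent was added and luminescence measured following 10 min at room temperature.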

[20] = target: Muscarinic acetylcholine receptor M1 (Rattus norvegicus) (UniProt P08482); experiment: qHTS Assay for Antagonists of Acetylcholine Muscarinic M1 Receptor: Kinetic Measurement of Intracellular Calcium Response (AID 943); note: nearly all actives have a fitted effect of over 75% in size; note: potency is the fitted concentration of half-maximal effect;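 for activity change, negative = inhibition: Fluo-4 calcium signal as peak divided by basal fluorescence over 4 min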
Sequence of Muscarinic acetylcholine receptor M1 (Rattus norvegicus) (P08482 whole entry, looked up): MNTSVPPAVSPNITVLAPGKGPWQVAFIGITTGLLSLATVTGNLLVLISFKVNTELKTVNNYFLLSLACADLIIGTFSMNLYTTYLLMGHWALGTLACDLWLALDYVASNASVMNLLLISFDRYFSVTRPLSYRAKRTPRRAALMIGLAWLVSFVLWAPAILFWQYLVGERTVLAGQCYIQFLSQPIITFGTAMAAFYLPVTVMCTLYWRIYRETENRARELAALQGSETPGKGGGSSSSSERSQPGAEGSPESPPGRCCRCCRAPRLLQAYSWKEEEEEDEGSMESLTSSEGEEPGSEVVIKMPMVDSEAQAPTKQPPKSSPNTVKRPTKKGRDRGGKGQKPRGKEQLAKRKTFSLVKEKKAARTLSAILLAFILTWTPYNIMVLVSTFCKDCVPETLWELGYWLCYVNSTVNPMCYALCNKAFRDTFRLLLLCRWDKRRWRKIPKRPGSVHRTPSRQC
Procedure, shortened: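 Read-out: peak over basal Fluo-4 fluorescence, kinetic at 1 Hz for 4 min after EC80 carbachol (100 nM final). Rat M1-CHO cells, dye loaded 1 h at 37C, compound added 10 min before agonist.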

[21] = at 7.69 µM (top of the series) unless noted

SMILES: CO[C@H]1/C=C/O[C@@]2(C)Oc3c(C)c(O)c4c(O)c(c(/C=N\N5CCN(C6CCCC6)CC5)c(O)c4c3C2=O)NC(=O)/C(C)=C\C=C\[C@H](C)[C@H](O)[C@@H](C)[C@@H](O)[C@@H](C)[C@H](OC(C)=O)[C@@H]1C
- outcome [1]: inactive
- outcome [2]: inactive
- Potency [3]: 1.26 µM (active)
- Potency [4]: 4.26 µM (active)
- Potency [5]: 1 µM (active)
- Potency [6]: 6.01 µM (active)
- Potency [7]: 2.24 µM (active)
- Potency [8]: 1.69 µM (active)
- Potency [9]: 4.78 µM (active)
- Potency [10]: 10 µM (active)
- Potency [11]: 0.141 µM (active)
- Potency [12]: 0.794 µM (active)
- Potency [13]: 0.158 µM (active)

SMILES: C=C1/C(=C\C=C2/CCC[C@]3(C)[C@@H]([C@H](C)CCCC(C)(C)O)CC[C@@H]23)C[C@@H](O)C[C@@H]1O
- outcome [2]: inactive
- Potency [3]: inactive
- Potency [4]: inactive
- Potency [5]: inactive
- Potency [6]: inactive
- Potency [7]: inactive
- Potency [8]: inactive
- Potency [9]: inactive
- Potency [10]: inactive
- Potency [11]: inactive
- Potency [12]: inactive
- Potency [13]: inactive

SMILES: O=C(CCc1ccc(O)cc1)c1c(O)cc(O)cc1O[C@@H]1O[C@H](CO)[C@@H](O)[C@H](O)[C@H]1O
- outcome [14]: inactive

SMILES: CC(C)n1c(/C=C/[C@H](O)C[C@H](O)CC(=O)O)c(-c2ccc(F)cc2)c2ccccc21
- outcome [1]: inactive

SMILES: N=C1Sc2ccccc2C2=NCCCN12
- Potency [15]: 10 µM (active)
- Potency [16]: > 46 µM
- Potency [17]: 2 µM (active)

SMILES: NCCC(=O)NCCc1cnc[nH]1
- Potency [15]: inactive
- activity change, negative = inhibition ([18]; at 17.2 µM (top of the series)): -0.872%
- activity change, negative = inhibition ([18]; at 38 µM (top of the series)): 2.63%
- Potency [16]: > 46 µM and > 20.6 µM
- Potency [17]: inactive
- outcome [19]: inactive
- Potency [20]: inactive

SMILES: NCCNC(=O)c1ccc(Cl)cc1
- Potency [15]: 12.6 µM (active) and 10 µM (active)
- activity change, negative = inhibition [18, 21]: 9.25% [at 38 µM]
- outcome [19]: inactive
- outcome [14]: inactive

SMILES: N=C(N)SCCc1cccc(CCSC(=N)N)c1
- Potency [16]: > 46 µM
- Potency [17]: inactive
- outcome [19]: inactive
- Potency [20]: 4.47 µM (active)

SMILES: O=C(Cc1ccc(Cl)c(Cl)c1)OCCN1CCCC1
- Potency [15]: 12.6 µM (active)
- activity change, negative = inhibition [18, 21]: -14.7% [at 38 µM]
- Potency [16]: > 46 µM
- Potency [17]: inactive
- outcome [19]: inactive
- Potency [20]: 14.1 µM (active)

SMILES: CN=C(N)NCCCC(N)C(=O)O (stereo not given)
- outcome [1]: inactive
- outcome [2]: inactive
- Potency [3]: inactive
- Potency [4]: inactive
- Potency [5]: inactive
- Potency [6]: inactive
- Potency [7]: inactive
- Potency [8]: inactive
- Potency [9]: inactive
- Potency [10]: inactive
- Potency [11]: inactive
- Potency [12]: inactive
- Potency [13]: inactive

SMILES: CN1C(=O)CCC1c1cccnc1 (stereo not given)
- outcome [14]: inactive
- outcome [1]: inactive
- outcome [2]: inactive
- Potency [3]: inactive
- Potency [4]: inactive
- Potency [5]: inactive
- Potency [6]: inactive
- Potency [7]: inactive
- Potency [8]: inactive
- Potency [9]: inactive
- Potency [10]: inactive
- Potency [11]: inactive
- Potency [12]: inactive
- Potency [13]: inactive

SMILES: C[C@]12CCC(=O)C=C1CC[C@@H]1C2[C@@H](O)C[C@@]2(C)[C@H]1CC[C@]2(O)C(=O)CO (stereo not given in full)
- outcome [14]: inactive

SMILES: OC[C@H]1O[C@@H](n2cnc3c(NCCc4ccccc4)ncnc32)[C@H](O)[C@H]1O
- Potency [20]: inactive
